Data on ten molecules can be found in the supplement of paper PMC4022240.

What all share (assay): peptide microarray binding signal (635 nm), min-max normalized on array (fraction of array maximum); higher = stronger binding
Holding throughout (settings): peptide region: H3 5-17

Assay [1] addresses T1, HaloTag-ATRX ADD domain (163-292).
T1 chain: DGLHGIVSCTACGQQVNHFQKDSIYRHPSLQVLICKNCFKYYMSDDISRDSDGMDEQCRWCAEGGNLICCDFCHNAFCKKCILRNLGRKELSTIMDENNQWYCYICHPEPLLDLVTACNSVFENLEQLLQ
In short, it runs like this:
(§1)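 For each library, binding signal was taken as the triplicate-spot mean intensity and then min-max scaled. Spots of histone 13-mer peptide–cellulose conjugates on nitrocellulose, printed in triplicate with a Cy3 tracer, were probed for 1 h at 4°C with either biotin-labelled HaloTag reader fusions (10 nM to 1 μM) and streptavidin-Alexa Fluor 647 or rabbit histone antibodies (1:10,000 to 1:2,000) and anti-rabbit Alexa 647. Readout at 635 nm came from an Axon GenePix 4000B.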

The target of assay [2] is HaloTag-ING2 PHD (mouse Ing2 200-280). The method in brief: as §1
Assay [3] deals with anti-H3K4me3 antibody ab8580. In short, it runs like this:
as §1

Assay [4] addresses anti-H3K9me3 antibody ab8898. In short, it runs like this:
as §1

Where [5] appears, read: peptide modifications: H3K14me2, binder concentration: 1:2,000 dilution.
Setting [6] is: peptide modifications: H3K14me2, binder concentration: 1:10,000 dilution.
Where [7] appears, read: peptide modifications: H3R8cit H3K9ac, binder concentration: 1:2,000 dilution.
Setting [8] is: peptide modifications: H3R8cit H3K9ac, binder concentration: 1:10,000 dilution.
Where [9] appears, read: peptide modifications: H3K9me3 H3K14me2, binder concentration: 1:2,000 dilution.
Setting [10] is: peptide modifications: H3K9me3 H3K14me2, binder concentration: 1:10,000 dilution.
The mark [11] stands for this setting: peptide modifications: H3K9me3 H3S10ph, binder concentration: 1:2,000 dilution.
[12] abbreviates: peptide modifications: H3K9me3 H3S10ph, binder concentration: 1:10,000 dilution.
The mark [13] stands for this setting: peptide modifications: H3K9me3 H3K14me1, binder concentration: 1:2,000 dilution.
Where [14] appears, read: peptide modifications: H3K9me3 H3K14me1, binder concentration: 1:10,000 dilution.
Where [15] appears, read: peptide modifications: H3K14me3, binder concentration: 1:2,000 dilution.
The mark [16] stands for this setting: peptide modifications: H3K14me3, binder concentration: 1:10,000 dilution.
[17] abbreviates: peptide modifications: H3K14ac, binder concentration: 1:2,000 dilution.
Where [18] appears, read: peptide modifications: H3K14ac, binder concentration: 1:10,000 dilution.
Setting [19] is: peptide modifications: H3K9me3 H3T11ph, binder concentration: 1:2,000 dilution.
Setting [20] is: peptide modifications: H3K9me3 H3T11ph, binder concentration: 1:10,000 dilution.
Setting [21] is: peptide modifications: H3K14me1, binder concentration: 1:2,000 dilution.
Where [22] appears, read: peptide modifications: H3K14me1, binder concentration: 1:10,000 dilution.
[23] abbreviates: peptide modifications: H3K9me3 H3K14me3, binder concentration: 1:2,000 dilution.
Where [24] appears, read: peptide modifications: H3K9me3 H3K14me3, binder concentration: 1:10,000 dilution.

± gives the standard deviation.

B1: H3 5-17 Q T A R K S T G G Kme2 A P R (peptide)
chain: QTARKSTGGKAPR
In the case of B1, the “peptide microarray binding signal” value in assay [1] (peptide modifications: H3K14me2, binder concentration: 50 nM) worked out at 0.00956 ± 0.00084; in assay [1] (peptide modifications: H3K14me2, binder concentration: 500 nM), 0.0335 ± 0.0014; in assay [2] (peptide modifications: H3K14me2, binder concentration: 10 nM) it was 0.0584 ± 0.011; in assay [2] (peptide modifications: H3K14me2, binder concentration: 100 nM) it was 0.077 ± 0.0071; in assay [3] (setting [5]), 0.044 ± 0.004; in assay [3] (setting [6]), 0.0224 ± 0.0035. For the same molecule, the “peptide microarray binding signal” value in assay [4] (setting [5]) is 0.0137 ± 0.00078; in assay [4] (setting [6]) it was 0.00715 ± 0.00071.

B2: H3 5-17 Q T A Rcit Kac S T G G K A P R (peptide)
chain: QTARKSTGGKAPR
Take B2: the “peptide microarray binding signal” value in assay [1] (peptide modifications: H3R8cit H3K9ac, binder concentration: 50 nM) amounted to 0.0106 ± 0.00074; in assay [1] (peptide modifications: H3R8cit H3K9ac, binder concentration: 500 nM), 0.0249 ± 0.0053; in assay [2] (peptide modifications: H3R8cit H3K9ac, binder concentration: 10 nM) it was 0.0426 ± 0.0074; in assay [2] (peptide modifications: H3R8cit H3K9ac, binder concentration: 100 nM), 0.0673 ± 0.0053; in assay [3] (setting [7]) it was 0.0133 ± 0.0056; in assay [3] (setting [8]), 0.0146 ± 0.0065. Besides, the “peptide microarray binding signal” value stood at 0.0143 ± 0.0052 in assay [4] (setting [7]) and 0.0112 ± 0.00045 in assay [4] (setting [8]).

B3: H3 5-17 Q T A R Kme3 S T G G Kme2 A P R (peptide)
chain: QTARKSTGGKAPR
Consider B3, for which the “peptide microarray binding signal” value worked out at 0.0125 ± 0.00061 in assay [1] (peptide modifications: H3K9me3 H3K14me2, binder concentration: 50 nM); 0.0226 ± 0.0018 in assay [1] (peptide modifications: H3K9me3 H3K14me2, binder concentration: 500 nM); 0.0179 ± 0.0015 in assay [2] (peptide modifications: H3K9me3 H3K14me2, binder concentration: 10 nM); 0.0366 ± 0.016 in assay [2] (peptide modifications: H3K9me3 H3K14me2, binder concentration: 100 nM); 0.117 ± 0.017 in assay [3] (setting [9]); 0.082 ± 0.012 in assay [3] (setting [10]). Further, the “peptide microarray binding signal” value worked out at 0.869 ± 0.044 in assay [4] (setting [9]) and 1 ± 0.084 in assay [4] (setting [10]).

B4: H3 5-17 Q T A R Kme3 Sph T G G K A P R (peptide)
chain: QTARKSTGGKAPR
On to B4, for which the “peptide microarray binding signal” value in assay [1] (peptide modifications: H3K9me3 H3S10ph, binder concentration: 50 nM) was found to be 0.005862 ± 5.4e-05; in assay [1] (peptide modifications: H3K9me3 H3S10ph, binder concentration: 500 nM), 0.0171 ± 0.00064; in assay [2] (peptide modifications: H3K9me3 H3S10ph, binder concentration: 10 nM), 0.00358 ± 0.00073; in assay [2] (peptide modifications: H3K9me3 H3S10ph, binder concentration: 100 nM), 0.0227 ± 0.0053; in assay [3] (setting [11]), 0.00466 ± 0.0006; in assay [3] (setting [12]), 0.00913 ± 0.0042. The “peptide microarray binding signal” value in assay [4] (setting [11]) worked out at 0.362 ± 0.11; in assay [4] (setting [12]) it was 0.273 ± 0.078.

B5: H3 5-17 Q T A R Kme3 S T G G Kme A P R (peptide)
chain: QTARKSTGGKAPR
For the molecule B5, the “peptide microarray binding signal” value in assay [1] (peptide modifications: H3K9me3 H3K14me1, binder concentration: 50 nM) came out at 0.00285 ± 0.00016; in assay [1] (peptide modifications: H3K9me3 H3K14me1, binder concentration: 500 nM), 0.00524 ± 0.00015; in assay [2] (peptide modifications: H3K9me3 H3K14me1, binder concentration: 10 nM), 0.00406 ± 0.00024; in assay [2] (peptide modifications: H3K9me3 H3K14me1, binder concentration: 100 nM), 0.0116 ± 0.00073; in assay [3] (setting [13]), 0.00483 ± 0.00038; in assay [3] (setting [14]) it was 0.00251 ± 9.7e-05. Also, the “peptide microarray binding signal” value in assay [4] (setting [13]) stood at 0.175 ± 0.043; in assay [4] (setting [14]), 0.0981 ± 0.043.

B6: H3 5-17 Q T A R K S T G G Kme3 A P R (peptide)
chain: QTARKSTGGKAPR
Consider B6, for which the “peptide microarray binding signal” value was determined as 0.00931 ± 0.00042 in assay [1] (peptide modifications: H3K14me3, binder concentration: 50 nM); 0.0186 ± 0.0016 in assay [1] (peptide modifications: H3K14me3, binder concentration: 500 nM); 0.0256 ± 0.00028 in assay [2] (peptide modifications: H3K14me3, binder concentration: 10 nM); 0.0377 ± 0.0028 in assay [2] (peptide modifications: H3K14me3, binder concentration: 100 nM); 0.0987 ± 0.029 in assay [3] (setting [15]); 0.0663 ± 0.0053 in assay [3] (setting [16]). Further, the “peptide microarray binding signal” value in assay [4] (setting [15]) came to 0.0574 ± 0.00077; in assay [4] (setting [16]) it was 0.0328 ± 0.0018.

B7: H3 5-17 Q T A R K S T G G Kac A P R (peptide)
chain: QTARKSTGGKAPR
In the case of B7, the “peptide microarray binding signal” value in assay [1] (peptide modifications: H3K14ac, binder concentration: 50 nM) amounted to 0.01348 ± 6.3e-05; in assay [1] (peptide modifications: H3K14ac, binder concentration: 500 nM), 0.0307 ± 0.0021; in assay [2] (peptide modifications: H3K14ac, binder concentration: 10 nM) it was 0.0491 ± 0.007; in assay [2] (peptide modifications: H3K14ac, binder concentration: 100 nM) it was 0.0789 ± 0.0089; in assay [3] (setting [17]), 0.0163 ± 0.0012; in assay [3] (setting [18]), 0.0226 ± 0.0018. For the same molecule, the “peptide microarray binding signal” value in assay [4] (setting [17]) stood at 0.0103 ± 0.00042; in assay [4] (setting [18]), 0.00657 ± 0.0006.

B8: H3 5-17 Q T A R Kme3 S Tph G G K A P R (peptide)
chain: QTARKSTGGKAPR
B8: the “peptide microarray binding signal” value in assay [1] (peptide modifications: H3K9me3 H3T11ph, binder concentration: 50 nM) amounted to 0.00737 ± 0.0032; in assay [1] (peptide modifications: H3K9me3 H3T11ph, binder concentration: 500 nM) it was 0.00981 ± 0.0012; in assay [2] (peptide modifications: H3K9me3 H3T11ph, binder concentration: 10 nM), 0.00352 ± 0.00053; in assay [2] (peptide modifications: H3K9me3 H3T11ph, binder concentration: 100 nM), 0.00539 ± 0.0012; in assay [3] (setting [19]), 0.00485 ± 0.00012; in assay [3] (setting [20]) it was 0.00747 ± 0.0029. For the same molecule, the “peptide microarray binding signal” value came out at 0.215 ± 0.078 in assay [4] (setting [19]) and 0.229 ± 0.095 in assay [4] (setting [20]).

B9: H3 5-17 Q T A R K S T G G Kme A P R (peptide)
chain: QTARKSTGGKAPR
B9: the “peptide microarray binding signal” value in assay [1] (peptide modifications: H3K14me1, binder concentration: 50 nM) worked out at 0.0197 ± 0.00048; in assay [1] (peptide modifications: H3K14me1, binder concentration: 500 nM) it was 0.047 ± 0.0024; in assay [2] (peptide modifications: H3K14me1, binder concentration: 10 nM), 0.0957 ± 0.02; in assay [2] (peptide modifications: H3K14me1, binder concentration: 100 nM) it was 0.0987 ± 0.016; in assay [3] (setting [21]), 0.0306 ± 0.0089; in assay [3] (setting [22]), 0.0289 ± 0.0032. The “peptide microarray binding signal” value in assay [4] (setting [21]) amounted to 0.0125 ± 0.0013; in assay [4] (setting [22]), 0.0104 ± 0.0012.

B10: H3 5-17 Q T A R Kme3 S T G G Kme3 A P R (peptide)
chain: QTARKSTGGKAPR
Consider B10, for which the “peptide microarray binding signal” value in assay [1] (peptide modifications: H3K9me3 H3K14me3, binder concentration: 50 nM) worked out at 0.00721 ± 0.00063; in assay [1] (peptide modifications: H3K9me3 H3K14me3, binder concentration: 500 nM), 0.00614 ± 0.00023; in assay [2] (peptide modifications: H3K9me3 H3K14me3, binder concentration: 10 nM) it was 0.00549 ± 0.00022; in assay [2] (peptide modifications: H3K9me3 H3K14me3, binder concentration: 100 nM), 0.00609 ± 0.00036; in assay [3] (setting [23]) it was 0.0344 ± 0.0088; in assay [3] (setting [24]), 0.0374 ± 0.015. Moreover, the “peptide microarray binding signal” value in assay [4] (setting [23]) amounted to 0.241 ± 0.054; in assay [4] (setting [24]) it was 0.261 ± 0.13.
